Measurements: publication PMC4552634, “A New Set of Chemical Starting Points with Plasmodium falciparum Transmission-Blocking Potential for Antimalarial Drug Discovery” (PLoS ONE, 2015)
The campaign covered roughly 13,000 compounds. About 3,200 (25%) showed an effect of 50% or more. This is one part of the list.

These compounds were tested on P. falciparum stage V gametocytes. Settings: 48 h, 5 µM; inhibitor.
Design: BacTiter-Glo ATP luminescence viability of purified stage V gametocytes in 384-well plates, per cent inhibition versus DMSO

Point of comparison: `COc1ccc2ncc(F)c(CCN3CCC(CNCc4cccc5c4OCO5)CC3)c2n1` [TCMDC-135851], “% Inhibition” value -2.329%. Against it:
- Cc1c(F)cc(C(=O)NC2CC2)cc1-c1ccc2c(cnn2S(=O)(=O)c2cccs2)c1 [TCMDC-135215] — lower, -11.35%
- Cc1c(F)cc(C(=O)NC2CC2)cc1-c1ccc2c(cnn2S(=O)(=O)c2ccc(Cl)s2)c1 [TCMDC-135232] — higher, 32.9%
- Cc1c(F)cc(C(=O)NC2CC2)cc1-c1ccc2c(c1)c(C)nn2S(=O)(=O)c1cccs1 [TCMDC-135260] — higher, 59.41%
- CCN(CC)CCNC(=O)/C(=C/C=C/c1cc2cc(Cl)c(Cl)cc2[nH]1)OC [TCMDC-139013] — lower, -18.02%
- CO/C(=C\C=C\c1cc2cc(Cl)c(Cl)cc2[nH]1)C(=O)NCCCN(C)CCN(C)c1ccccc1 [TCMDC-139497] — lower, -12.25%
- CO/C(=C\C=C\c1cc2cc(Cl)c(Cl)cc2[nH]1)C(=O)NCCCN1CCN(Cc2ccccc2)CC1 [TCMDC-139257] — lower, -24.43%
- CO/C(=C\C=C\c1cc2cc(Cl)c(Cl)cc2[nH]1)C(=O)NCCCNCCN(C)c1ccccc1 [TCMDC-139496] — higher, 56.16%
- CO/C(=C\C=C\c1cc2cc(Cl)c(Cl)cc2[nH]1)C(=O)NCCCNC12CC3CC(CC(C3)C1)C2 [TCMDC-139077] — higher, 103%
- CO/C(=C\C=C\c1cc2cc(Cl)c(Cl)cc2[nH]1)C(=O)NCCCN1CCN(c2ccc(OC)cc2)CC1 [TCMDC-139175] — lower, -57.04%
- CO/C(=C\C=C\c1cc2cc(Cl)c(Cl)cc2[nH]1)C(=O)NCC(C)(C)CN(C)C [TCMDC-139037] — lower, -32.83%
- CCN(CC)CCCNC(=O)/C(=C/C=C/c1cc2cc(Cl)c(Cl)cc2[nH]1)OC [TCMDC-139008] — higher, 50.29%
- CO/C(=C\C=C\c1cc2cc(Cl)c(Cl)cc2[nH]1)C(=O)NCCCN1CCC(c2ccccc2)CC1 [TCMDC-139272] — higher, 8.329%
- CN1CCC=C(C(=O)NCC(C)(C)c2nc(-c3ccc(Cl)c(O)c3)c(-c3ccncc3)[nH]2)C1 [TCMDC-140700] — lower, -7.132%
- Cc1c(OC(C)C)nc2ccccc2c1C(=O)N[C@H](c1cccc(F)c1)C1CC1 [TCMDC-135994] — lower, -18.71%
- O=C(NCCN1CCCC1)c1cccc(-c2ccc(-c3nc4ccccc4[nH]3)cc2)c1 [TCMDC-132324] — lower, -2.761%
- CC(C)c1ccc(NC(=O)c2ccc(CN3CCCN(Cc4cccc(O)c4)CC3)cc2)cc1 [TCMDC-136419] — lower, -24.98%
- Cc1cccc(-c2nn(-c3ccccc3)c3[nH]c(=O)c(CNC4CCCC4)cc23)c1 [TCMDC-136663] — higher, 9.349%
- O=c1[nH]c2c(cc1CNC1CCCCC1)c(-c1cccc(F)c1)nn2-c1ccccc1 [TCMDC-125867] — higher, 39.49%
- Cc1cccc(-c2nn(-c3ccccc3)c3[nH]c(=O)c(CN4CCSCC4)cc23)c1 [TCMDC-124897] — higher, 84.44%
- Cc1ccc(NC(=O)c2ccc(CN3CCCN(CC4CCCCC4)CC3)cc2)cc1C [TCMDC-136425] — lower, -18.57%
- Cc1cc(-c2c[nH]c3ncc(-c4cccc5ncccc45)cc23)ccc1C(=O)O.O=C(O)C(F)(F)F [TCMDC-136377] — higher, 16.5%
- Nc1cccc(CNCc2ccc(-c3ccc(-c4nc5cc(C(F)(F)F)ccc5[nH]4)s3)cc2)c1.O=C(O)C(F)(F)F [TCMDC-132939] — lower, -86.12%
- O=C(O)C(F)(F)F.OCC1CCN(Cc2ccc(-c3ccc(-c4nc5cc(C(F)(F)F)ccc5[nH]4)s3)cc2)CC1 [TCMDC-133120] — higher, 54.7%
- O=C(O)C(F)(F)F.OCC1CCN(Cc2cccc(-c3ccc(-c4nc5cc(C(F)(F)F)ccc5[nH]4)s3)c2)CC1 [TCMDC-133126] — higher, 5.885%
- CN(CCN)Cc1ccc(-c2ccc(-c3nc4cc(C(F)(F)F)ccc4[nH]3)s2)cc1.O=C(O)C(F)(F)F [TCMDC-132821] — higher, 65.23%
- NC(=O)C1CCN(Cc2ccc(-c3ccc(-c4nc5cc(C(F)(F)F)ccc5[nH]4)s3)cc2)CC1.O=C(O)C(F)(F)F [TCMDC-132687] — lower, -37.37%
- CN(CCN)Cc1cccc(-c2ccc(-c3nc4cc(C(F)(F)F)ccc4[nH]3)s2)c1.O=C(O)C(F)(F)F [TCMDC-132820] — higher, 44.42%
- NCc1ccc(CNCc2ccc(-c3ccc(-c4nc5cc(C(F)(F)F)ccc5[nH]4)s3)cc2)cc1.O=C(O)C(F)(F)F [TCMDC-132814] — higher, 75.71%
- CC(C)NCc1ccc(-c2ccc(-c3nc4cc(C(F)(F)F)ccc4[nH]3)s2)cc1.O=C(O)C(F)(F)F [TCMDC-132745] — lower, -79.18%
- CNc1ccc(CNCc2ccc(-c3ccc(-c4nc5cc(C(F)(F)F)ccc5[nH]4)s3)cc2)cc1.O=C(O)C(F)(F)F [TCMDC-132985] — higher, 42.48%
- Cc1cccc2[nH]c(-c3cccc(-c4ccc(NC(=O)Cc5ccon5)cc4)c3)nc12 [TCMDC-136906] — lower, -38.48%
- Cc1cccc(/C=C/C(=O)NC2CCC(N3CCC(c4ccccc4C)CC3)CC2)c1 (centres unmarked) [TCMDC-133528] — lower, -62.92%
- CN1CCN(c2ccnc3ccc(NC(=O)Cc4ccc(Br)c5ccccc45)cc23)CC1 [TCMDC-139254] — higher, 0.9853%
- CS(=O)(=O)NCCCNCc1ccc(-c2cccc(-c3nc4ccc(F)cc4[nH]3)c2)cc1 [TCMDC-133077] — higher, 6.508%
- CCN(CC)CCCOC(=O)c1ccc2c(c1)-c1ccc(C(=O)OCCCN(CC)CC)c3cccc-2c13 [TCMDC-125491] — higher, 109%
- CCCN(CC)CCOC(=O)c1ccccc1 [TCMDC-131376] — higher, 17.72%
- CN(C)C(=O)CC(=O)NCc1cccc(Cl)c1 [TCMDC-131747] — higher, 5.736%
- CCCCN(CCCC)C(=Nc1cccc(Cl)c1Cl)Nc1ccc(C#N)cc1O [TCMDC-140226] — lower, -14.17%
- CCCCN(CCCC)C(=NC(=N)NCc1ccc(Cl)c(Cl)c1)NCCCCCCNC(=NC(=N)NCc1ccc(Cl)c(Cl)c1)N(CCCC)CCCC [TCMDC-131821] — higher, 116.7%
- CCN(CC)/C(=N/C(=N)NCc1cccc(Cl)c1)NCCCCCCN/C(=N\C(=N)NCc1cccc(Cl)c1)N(CC)CC [TCMDC-131820] — higher, 122%
- CC/N=C(/NCCCCCCN/C(=N/CC)NCc1ccccc1)NCc1ccccc1 [TCMDC-137726] — lower, -33.37%
- CCN(CC)C(=NC(=N)NCc1ccc(Cl)cc1)NCCCCCCNC(=NC(=N)NCc1ccc(Cl)cc1)N(CC)CC [TCMDC-131817] — higher, 120%
- CCN(CC)/C(=N/C(=N)NCc1ccc(Cl)cc1Cl)NCCCCCCN/C(=N\C(=N)NCc1ccc(Cl)cc1Cl)N(CC)CC [TCMDC-131819] — higher, 120%
- CCCc1cc(Cc2cnc(N)nc2N)cc(OCCCCCC(=O)O)c1OC [TCMDC-137182] — higher, 2.989%
- O=C(NC1CCN(Cc2ccccc2)CC1)c1ccc2c(=O)n(Cc3ccc(Cl)cc3)c(=S)[nH]c2c1 [TCMDC-125694] — higher, 0.6987%
- COCCNCc1cccc(C#Cc2cc3ncnc(Nc4ccc(OCc5cccc(F)c5)c(Cl)c4)c3s2)n1 [TCMDC-138842] — higher, 7.186%
- Fc1ccc(CN2CCN(c3ncnc4cc(-c5ccccc5)sc34)CC2)cc1 [TCMDC-132385] — lower, -47.67%
- CCCc1cc(Cc2cnc(N)nc2N)cc2c1OC(C)C2C (centres unmarked) [TCMDC-138047] — higher, 3.526%
- O=C1COC2(CN1CC1CCN(Cc3ccc(O)c(Cl)c3)C1)c1ccccc1-c1ccccc12 (centres unmarked) [TCMDC-136343] — higher, -1.738%
- NC(N)=NC(=O)Nc1ccc(Cl)c(C(F)(F)F)c1 [TCMDC-137469] — lower, -12.43%
- Cc1ncc(CN2CCC(C(=O)Nc3ccc(-c4nc5ccccc5o4)cc3)CC2)s1 [TCMDC-124675] — higher, 0.01985%
- O=C(Nc1cccc(CN2CCCN(Cc3cccc(O)c3)CC2)c1)c1ccc2ccccc2c1 [TCMDC-141855] — higher, 21.81%
- Cc1nccc2c(NC(=O)N[C@@H]3CCN(c4ncc(C(F)(F)F)cc4Br)C3)cccc12 [TCMDC-141942] — higher, 13.41%
- Cc1nc2ccc3ccc(CNc4ccc(C(=O)N[C@@H](CCC(=O)O)C(=O)O)c(F)c4)cc3c2c(=O)[nH]1 [TCMDC-138112] — lower, -4.938%
- Cc1ccc2ccncc2c1N [TCMDC-138025] — lower, -56.11%
- CN(Cc1ccc(-c2ccc(C(F)(F)F)cc2)cc1)C(=O)Cn1c(CCc2cccc(F)c2F)nc(=O)c2ccc(N3CCN(CCN4CCCCC4)CC3)nc21 [TCMDC-136511] — higher, 109.8%
- CN1CCC(N2CCN(c3ccc4c(=O)nc(CCc5cccc(F)c5F)n(CC(=O)N(C)Cc5ccc(-c6ccc(C(F)(F)F)cc6)cc5)c4n3)CC2)CC1 [TCMDC-136512] — higher, 105.9%
- Cc1cc(NC(=O)Nc2cccc(C#N)c2)c2ccccc2n1 [TCMDC-138953] — higher, 4.681%
- Nc1cccc(CNCc2ccc(-c3ccc(-c4nc5ccccc5[nH]4)s3)cc2)c1 [TCMDC-132927] — lower, -10.94%
- CSc1nc2nc(C)c(Cc3cccc(C(F)(F)F)c3)c(C)n2n1 [TCMDC-123763] — lower, -63.49%
- CN(C)CCC(O)(c1ccc(Br)cc1)c1cccnc1 (centres unmarked) [TCMDC-131412] — lower, -6.865%
- CC(CO)(CO)NCc1cc2ccc3ccsc3c2c2ccccc12 [TCMDC-137753] — higher, 1.403%
- CC(CO)(CO)NCc1cc2c3ccccc3c(CNC(C)(CO)CO)cc2c2ccccc12 [TCMDC-137752] — higher, 88.47%
- Cn1c2ccccc2c2c3ccccc3c(CNC(CO)(CO)CO)cc21 [TCMDC-137747] — higher, 1.595%
